Experimental data published in PubChem BioAssay AID1645887 (National Center for Advancing Translational Sciences (NCATS), 2021).
Values joined by “and” are separate entries in the source; they are usually repeats but may differ in a detail not shown here. Equal values may be shown once. About 40 (0.2%) of roughly 16,000 compounds were called active. Inconclusive results (about 1%) are left out. The full list was thinned out, with actives kept by preference. A number with no mark means an inactive call. Calls come from the whole dose curve; as a rule, active = well fitted activation curve with a large enough effect; inconclusive = small, poorly fitted or top-dose-only effect, or another doubt; inactive = no such curve, though single readings can be large or run the other way.
% is set by controls: 0 for no effect and ±100 for the full control effect; potency is the fitted concentration of half-maximal effect.
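Throughout, for activation: exchange makes BODIPY-GDP fluorescence drop when released from Rap1B; series mostly up to about 150 µM.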

What follows are molecules tested against Rap guanine nucleotide exchange factor 4 (Homo sapiens) (UniProt Q8WZA2) (assay: Validation qHTS for agonist of cAMP-regulated guanine nucleotide exchange factor 4 (EPAC2)). Settings: EPAC2 Rap1B BODIPY-GDP exchange, fluorescence; activation: hits give high values.
Chain of Rap guanine nucleotide exchange factor 4 (Homo sapiens) (Q8WZA2 whole entry, looked up): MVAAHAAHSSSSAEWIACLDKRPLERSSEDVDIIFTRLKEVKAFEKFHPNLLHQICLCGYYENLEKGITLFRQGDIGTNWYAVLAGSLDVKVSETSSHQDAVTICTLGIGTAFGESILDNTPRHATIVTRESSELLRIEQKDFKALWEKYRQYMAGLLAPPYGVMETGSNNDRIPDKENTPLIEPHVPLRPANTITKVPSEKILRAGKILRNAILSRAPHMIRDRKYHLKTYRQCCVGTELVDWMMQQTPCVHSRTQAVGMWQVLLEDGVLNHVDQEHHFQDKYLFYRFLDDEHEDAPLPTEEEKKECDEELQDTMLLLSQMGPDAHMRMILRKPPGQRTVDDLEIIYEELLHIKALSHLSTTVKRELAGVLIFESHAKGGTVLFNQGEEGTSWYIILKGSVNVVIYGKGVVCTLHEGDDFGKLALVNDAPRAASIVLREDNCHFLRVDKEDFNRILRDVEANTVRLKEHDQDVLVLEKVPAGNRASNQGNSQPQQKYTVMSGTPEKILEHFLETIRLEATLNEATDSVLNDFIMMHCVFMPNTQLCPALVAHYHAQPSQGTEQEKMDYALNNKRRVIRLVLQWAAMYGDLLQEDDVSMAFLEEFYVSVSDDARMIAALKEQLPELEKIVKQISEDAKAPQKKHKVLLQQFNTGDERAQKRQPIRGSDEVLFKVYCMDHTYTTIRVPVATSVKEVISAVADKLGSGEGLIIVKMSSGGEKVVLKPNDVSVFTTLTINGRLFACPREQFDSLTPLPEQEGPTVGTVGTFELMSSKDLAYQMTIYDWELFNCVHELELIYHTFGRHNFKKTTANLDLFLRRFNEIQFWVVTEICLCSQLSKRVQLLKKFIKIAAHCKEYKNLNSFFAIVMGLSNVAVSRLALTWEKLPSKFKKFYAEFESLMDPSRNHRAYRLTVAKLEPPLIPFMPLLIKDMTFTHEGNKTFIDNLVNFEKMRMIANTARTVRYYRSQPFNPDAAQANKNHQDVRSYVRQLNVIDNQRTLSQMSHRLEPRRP
Excerpt: Principle Investigator: Xiaodong Cheng Ph.D.
The University of Texas Medical Branch, […], TX
In multi-cellular eukaryotic organisms, the effects of cAMP are transduced by two ubiquitously-expressed intracellular cAMP receptors, the classic protein kinase A/cAMP-dependent protein kinase (PKA/cAPK) and the more recently discovered exchange protein directly activated by cAMP/cAMP-regulated guanine nucleotide exchange factor (EPAC/cAMP-GEF). Both PKA and EPAC are ubiquitously expressed in all tissues, and an increase in intracellular cAMP levels will lead to the activation of both PKA and EPAC. Therefore, careful dissections of the individual role and relative contribution of EPAC and PKA within the overall cAMP signaling in various model systems are critical for further elucidating the mechanism of cAMP signaling. To date no EPAC-specific antagonists and agonist, as well as isoform-specific agonists have been reported, and developing EPAC-specific pharmacological probes to determine the physiological functions that EPAC play in the overall cAMP-mediated signaling remains a major challenge within the research field. Furthermore, identified regulators of EPAC may lead to new mechanism-based therapeutic strategies specifically targeting the EPAC / cAMP-signaling components as EPAC has been implicated to play important roles in major human pathological conditions such as diabetes, heart disease, and cancer.
This qHTS will be used to screen the Molecular Libraries Small Molecule Repository (MLSMR) as a concentration-titration series using the NCGC unique quantitative screening (qHTS) platform to find activators for EPAC1. In addition, this assay will also be used as a counterscreen for the EPAC2 qHTS. This fluorescent based assay is developed and validated for EPAC1 that measures exchange using EPAC effector Rap1 complex with BODIPY-GDP, a GDP analog with a tethered fluorophores. Activators are identified by monitoring the change in fluorescence signal as the exchanged free BODIPY-GDP has a reduced fluorescence compared to Rap1-bound BODIPY-GDP. Increase in signal (activation) is the desired outcome for the EPAC1 agonist while no activity in this assay is desired for the EPAC2 agonist counterscreen.
[1] de Rooij, J., Zwartkruis, F. J., Verheijen, M. H., Cool, R. H., Nijman, S. M., Wittinghofer, A., and Bos, J.L. (1998) Nature 396, 474-477.
Briefly, three uL of reagents (100 nM EPAC2, 250 nM RAP1B-BODIPY-GDP, 50 uM GDP) were dispensed into a 1536-well Greiner black solid-bottom medium binding assay plate. Controls and test compounds (23 nL) were transferred to the plate via a Kalypsys pin tool equipped with a 1536-pin array. The plates were centrifuged at 1,000 rpm for 15 seconds followed by 5 minute incubation at room temperature. The assay plates were read at 5 minute intervals for 30 minutes in the ViewLux plate reader using 480nm excitation and 540nm emission filters. The results were normalized to the agonist positive control of 6.5 mM cAMP.
`COc1ccc(C(=O)N2CCC[C@@]3(CCN(c4ncccn4)C3)C2)cc1` showed an activation of -15.1%.
`CNc1ccnc(-c2cccc(NS(C)(=O)=O)c2)n1` gave an activation of 1.54%.
With `CC[C@H]1OC(=O)[C@H](C)[C@@H](O[C@H]2C[C@@](C)(OC)[C@@H](O)[C@H](C)O2)[C@H](C)[C@@H](O[C@@H]2O[C@H](C)C[C@H](N(C)C)[C@H]2O)[C@](C)(O)C[C@H](C)C(=NOCOCCOC)[C@H](C)[C@@H](O)[C@]1(C)O` the activation was -4.72%.
Work on `O=c1c(-c2ccc(F)c(F)c2)nc2cncnc2n1Cc1ccccc1` yielded an activation of -20.1%.
With `Cc1cc2nc3c(=O)[nH]c(=O)nc-3n(C[C@H](O)[C@H](O)[C@H](O)CO)c2cc1C` the Potency was 79.4 µM (active) and 100 µM (active).
`COc1cccc(Cn2c(=O)c(-c3ccc(F)cc3)nc3cnc(N4CCNCC4)nc32)c1` gave an activation of 12.8%.
Work on `O=C(O)CCC(=O)OC[C@@H](NC(=O)C(Cl)Cl)C(O)c1ccc([N+](=O)[O-])cc1` (stereo partly specified) yielded an activation of -9.09%.
For `CC(C)C[C@@H](CC#N)N1CCN(Cc2ccccc2)CCC1=O`, the activation was -11.1%.
`CCOC(=O)C[C@H]1c2cc(F)ccc2S(=O)(=O)N1C1CCCC1` was tested, and the activation was -9.78%.
`C=C1CCC(OC(C)=O)/C(C)=C/CC2[C@H]1CC2(C)C` (stereo partly specified) gave an activation of -15.7%.
Work on `O=C(C[N+]12CCCc3cccc(c31)CCC2)c1ccccc1` yielded an activation of -2.28%.
In the case of `O=c1[nH]c(=O)n(C2CC(O)C(CO)O2)cc1F` (stereo unspecified), the activation is reported as -6.18%.
`CCCCC(=O)OCC(=O)[C@]1(O)Cc2c(O)c3c(c(O)c2[C@@H](O[C@H]2C[C@H](NC(=O)C(F)(F)F)[C@H](O)[C@H](C)O2)C1)C(=O)c1c(OC)cccc1C3=O` gave an activation of -1%.
With `COc1ccccc1-c1ccnc(-n2ncc(C(=O)NCc3cccnc3)c2C)n1` the activation was 8.95%.
`C[N+](C)(CCOc1ccccc1)Cc1cccs1` was tested, and the activation was -2.61%.
With `Cc1ccc(C(C)CCN2CCOc3ccc(CN4CCOCC4)cc3C2)o1` (stereo unspecified) the activation was 1.95%.
`COc1ccccc1CCNc1ncnc2sc(C(=O)N3CCCC3)c(C)c12` was tested, and the activation was -2.93%.
`CO[C@H]1[C@H](NC(=O)c2ccsc2)c2ccccc2C12CCN(Cc1c(O)ccc3ccccc13)CC2` gave an activation of -7.57%.
With `O=c1c(-c2ccccc2)nc2cnc(Oc3ccccc3)nc2n1Cc1cccs1` the activation was -18.6%.
`Cc1cnc2ccccc2c1/C=C/c1ccc(N(C)C)cc1` was tested, and the activation was 20.8%.
`CN1CCCC(CNC(=O)c2cnn(-c3ncc4c(n3)-c3ccccc3CC4)c2C2CC2)C1` (stereo unspecified) gave an activation of -10.8%.
Work on `O=C(c1cccc(F)c1)N1CCC2(CC1)CN(c1ccccc1)C2` yielded an activation of 4.44%.
`OCC1OC(n2cnc3c(Cl)nc(Cl)nc32)C(O)C1O` (stereo unspecified) gave an activation of -15.7%.
`COc1cccc2c1C(=O)c1c(O)c3c(c(O)c1C2=O)C[C@@](O)(C(C)=O)C[C@@H]3O[C@H]1C[C@H](N)[C@H](O)[C@H](C)O1` was tested, and the Potency was 100 µM (active).
Molecule `Clc1ccc[n+](CCCCC[n+]2cccc(Cl)c2)c1` has an activation of -27.9%.
Molecule `O=C(O)[C@@H]1CN[C@@H](C(=O)O)C1` has an activation of 11.8%.
`COC(=O)C1C(O)CC[C@H]2CN3CCc4c([nH]c5ccccc45)C3C[C@H]12` (stereo partly specified) was tested, and the activation was 2.5%.
Work on `CC(C)NC(=O)[C@@H]1C[C@@H](Sc2ccccn2)CN1C1CCN(C)CC1` yielded an activation of -0.85%.
Work on `Nc1ncnc2c1ncn2[C@@H]1O[C@H](COP(=O)(O)OP(=O)(O)OP(=O)(O)O)[C@@H](O)[C@H]1O` yielded an activation of 1.95%.
Work on `O=C(c1cn(C2CCCN(Cc3cc(Cl)ccc3O)C2)nn1)N1CCCCC1` (stereo unspecified) yielded an activation of -0.543%.
Work on `CC1=CC(=O)c2ccccc2C1=O` yielded an activation of -29.9%.
For `Nc1ncnc2c1ncn2[C@@H]1O[C@H](COP(=O)(O)OP(=O)(O)OP(=O)(O)OP(=O)(O)OC[C@@H]2O[C@H](n3cnc4c(N)ncnc43)[C@@H](O)[C@H]2O)[C@@H](O)[C@H]1O`, the activation was 12.8% and -62.2%.
In the case of `CCCN1CCC(=O)N([C@H](CSc2ccccc2)c2ccccc2)CC1`, the activation is reported as -10.4%.
For `C[n+]1c2cc(N)ccc2cc2ccc(N)cc21` (tested in a mixture with another compound), the Potency was 22.4 µM (active).
`Cc1cccnc1-c1cccc2c1OC(CNC(=O)C(=O)c1ccccc1)C2` (stereo unspecified) showed an activation of -7.04%.
`OCCN(CCO)c1nc(N2CCCCC2)c2nc(N(CCO)CCO)nc(N3CCCCC3)c2n1` was tested, and the Potency was 112 µM (active) and 100 µM (active).
With `Cc1oc(-c2ccccc2NC(=O)c2ccccc2)nc1CNC(=O)C1CC(=O)OC12CCCCC2` (stereo unspecified) the activation was -5.24%.
`COc1ccc(N2C(=O)[C@@H]3C[C@H]2CN3Cc2ccc3nccnc3c2)cc1Cl` was tested, and the activation was -3.06%.
With `N[C@@H](Cn1cc(I)c(=O)n(Cc2ccc(C(=O)O)cc2)c1=O)C(=O)O` the activation was 2.18%.
`N#CCCn1c(=O)c(-c2cccs2)nc2cnc(Nc3ccccc3)nc21` showed an activation of -2.03%.
Work on `Cn1c(C(c2cc3ccccc3n2C)c2cc3ccccc3n2C)cc2ccccc21` yielded an activation of 11.4%.
With `Cc1cc(CC(=O)O)c(C)n1-c1ccc(Cl)cc1` the activation was -0.347%.
In the case of `CCN(CC)CCCC(C)Nc1ccnc2cc(Cl)ccc12` (stereo unspecified), the activation is reported as -8.87% and 0.526% and -22.7%.
Molecule `CC[C@@H]1[C@H]2CCCC(=O)N3CC[C@@H](C[C@H]1O)[C@@H]23` has an activation of -8.94%.
`CCNc1ncc2nc(-c3cccc(C#N)c3)c(=O)n(Cc3cccc(OC)c3)c2n1` gave an activation of 3.97%.
Molecule `NC(=S)c1ccc[n+]([C@@H]2O[C@@H](COP(=O)([O-])OP(=O)(O)OC[C@H]3O[C@@H](n4cnc5c(N)ncnc54)[C@H](OP(=O)(O)O)[C@@H]3O)C(O)C2O)c1` (stereo partly specified) has an activation of -34.4%.
`COCCn1c(=O)c(C)nc2cnc(OC)nc21` was tested, and the activation was -6.26%.
With `CC(=O)[C@]1(O)Cc2c(O)c3c(c(O)c2[C@@H](O[C@H]2C[C@H](N)[C@H](O)[C@H](C)O2)C1)C(=O)c1c(O)cccc1C3=O` the Potency was 100 µM (active).
In the case of `CC1CN(c2cc3c(cc2F)c(=O)c(C(=O)O)cn3-c2ccc(F)cc2F)CCN1` (stereo unspecified), the activation is reported as -22.2%.
`CCNc1ncc2nc(-c3cccs3)c(=O)n(CCC#N)c2n1` was tested, and the Potency was 50.1 µM (active).
`CC1(S(=O)(=O)O)CC(=O)c2ccccc2C1=O` (stereo unspecified) was tested, and the activation was 3.25%.
`CC(=O)Oc1ccc2c(c1)CCC1C2CC[C@]2(C)C(OC(C)=O)CCC12` (stereo partly specified) gave an activation of -1.9%.
Work on `O=c1c(-c2ccc(F)cc2)nc2cnc(Oc3cccc(Cl)c3)nc2n1C[C@H]1CCCO1` yielded an activation of 10.2%.
With `O=C(NCc1ccncc1)c1cnn(-c2nccc(-c3cccs3)n2)c1C1CC1` the activation was -7.47%.
In the case of `CC(=O)[C@]1(O)Cc2c(O)c3c(c(O)c2[C@@H](O[C@H]2C[C@H](N)[C@H](O)[C@H](C)O2)C1)C(=O)c1ccccc1C3=O`, the Potency is reported as 100 µM (active).
In the case of `COc1cc2c(cc1OC)C(=O)N(C)CC2`, the activation is reported as -9.91%.
Work on `CN(C)Cc1ccccc1-c1cncnc1Nc1ccncc1` yielded an activation of 2.36%.
`O=C(O)c1ccc2nc(-c3ccccc3)c(-c3ccccc3)nc2c1` showed an activation of 11.6%.
With `CN(C)c1ccc(C(=C2C=CC(=[N+](C)C)C=C2)c2ccccc2)cc1` the activation was -24.7%.
In the case of `CC[C@@]1(O)C[C@H](O[C@H]2C[C@H](N(C)C)[C@H](O[C@H]3C[C@H](O)[C@H](O[C@H]4CCC(=O)[C@H](C)O4)[C@H](C)O3)[C@H](C)O2)c2c(cc3c(c2O)C(=O)c2c(O)cccc2C3=O)[C@H]1C(=O)OC`, the activation is reported as 26%.
`Oc1cc(-c2nc3ccccc3s2)cc2c1OCCN(Cc1cccn1-c1ccccn1)C2` showed an activation of 7.3%.
Molecule `COCC(=O)N1CCC2(CC1)CN(c1cccc(-c3ccccc3)c1)C2` has an activation of -17%.
For `COc1ccc(C(=O)C[n+]2cccc3cccc(O)c32)cc1`, the activation was -13.2%.
`CC(=O)Oc1ccc2c(c1)CC[C@@H]1[C@@H]2CC[C@]2(C)[C@@H](O)CC[C@@H]12` was tested, and the Potency was 44.7 µM (active).
Molecule `CN(Cc1ccco1)c1ncnc2ccc(-c3ccccc3C(F)(F)F)cc12` has an activation of -4.16%.
In the case of `CC(=O)Nc1ccc(S[C@@H](CCN2CC[C@H](C(C)(C)C)CCC2=O)c2ccccc2)cc1`, the activation is reported as -31.2%.
`COc1cccc2c1C(=O)c1c(O)c3c(c(O)c1C2=O)C[C@@](O)(C(=O)CO)C[C@@H]3O[C@H]1C[C@H](N)[C@H](O)[C@H](C)O1` showed an activation of -17.2%.
Work on `CC(=O)c1ccc(F)c(-c2cc(C)cc3c2OC(CNC(=O)C[C@@H]2C[C@@H](C)NC(=S)N2)C3)c1` (stereo partly specified) yielded an activation of -13.4%.
`COc1ccc(CN([C@H](CO)CC(C)C)S(=O)(=O)N(Cc2ccccc2)[C@H](CO)CC(C)C)cc1` gave an activation of -27.3%.
In the case of `CN(C)c1ccc(/C=C/c2c3c(nc4ccccc24)CCCC3)cc1`, the Potency is reported as 44.7 µM (active).
Molecule `COc1ccc(-c2nc3cnc(OC)nc3n(C[C@H]3CCCO3)c2=O)cc1` has an activation of -6.48%.
